The text below walks through data of PubChem BioAssay AID430 (Sanford-Burnham Center for Chemical Genomics, 2006).

The whole screen tested about 63,000 compounds, of which about 1,100 (1.7%) were called active. This is one part of a sample in which actives are shown more often than they occur. Potency and affinity values are given separately. A number with no mark means an inactive call. Rule as the data show it: active = cytotoxicity above about 50%; inactive = the rest.

The nature of this assay: HPDE-C7 pancreatic duct cell viability loss – fluorescence, HTS (AID 430).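 Also: cells exposed to compound for 48 hours before viability readout; 0% = vehicle and 100% = reference cytotoxic drug.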 The settings on record: HPDE-C7 pancreatic duct cells viability, at 10 µM, hits give high values.
Consider `CCn1cnc2scc(-c3ccccc3)c2c1=O`, for which the cytotoxicity is -9.7%.
For `Cc1cc(N2CCN(C/C=C/c3ccccc3)CC2)n2ncnc2n1` the value was -6.5%; for `CCOc1ccc(OCC)c(NC(=O)CCn2cccc2)c1`, 7.1%; for `O=C(CN1CCN(c2ccccn2)CC1)N1c2ccccc2Sc2ccc(C(F)(F)F)cc21`, 22.1%.
As for `CCn1cc(Br)c(C(=O)N(C)Cc2ccccc2)n1`, the figure is -2.4%; as for `CC(C)CC(=O)Nc1ccc(-c2cn3ccsc3n2)cc1`, 51.9% (active); as for `CN(C)c1ccc(CN2CCCC(O)C2)cc1` (configuration not stated), 0.6%.
For `O=C(c1cnn2ccccc12)N(Cc1ccco1)C1CCCC1` the value was -3.3%; for `CSc1ccc(NC(=O)CC(C)=O)cc1`, -11.5%.
`Cc1ccc2[nH]c3c(c2c1)CN(C(=O)CN1CCN(c2ccccc2F)CC1)CC3`: the cytotoxicity was 14.7%.
As for `CCOc1cc(Br)c(C(=O)O)cc1OCC`, the figure is -2.5%; as for `c1ccc(N(c2ccccc2)c2nc(N3CCOCC3)nc(N3CCOCC3)n2)cc1`, 4.8%.
For `COC(=O)c1[nH]c2c(c1C)C(=O)CC(c1ccc(C)cc1)C2` (configuration not stated) the value was 1.7%; for `COc1ccccc1NC(=O)CN1CCC(n2nnc3cc(F)ccc32)CC1`, -8.8%.
For `CCOc1ccccc1C1CC(=O)NC2=C1C(=O)CC(C)(C)C2` (configuration not stated), the cytotoxicity was 9.7%.
For `CCC(C)(C)NC(=O)C(c1ccccc1F)N(Cc1ccco1)C(=O)Cn1nnc2ccccc21` (configuration not stated) the value was 2.4%; for `COc1ccc(NC(=O)CNc2cccc(C#N)c2)cc1Cl`, 2.9%; for `c1ccc(Nc2nc(N3CCCCC3)nc(N3CCNCC3)n2)cc1`, 71.8% (active).
For `Cc1cccc2cc(CN(CC3CCCO3)C(=O)NC3CCCCC3)c(=O)[nH]c12` (configuration not stated) the value was -7.6%; for `Cc1cccc(-c2nc(CS(=O)CC(=O)NCCCSC3CCCCC3)c(C)o2)c1` (configuration not stated), 56.1% (active).
As for `COc1ccc(OC)c(C(c2nnnn2CC2CCCO2)N2CCN(C3CCCC3)CC2)c1` (configuration not stated), the figure is -10.4%; as for `CCOc1cccc(-c2nnc3n2N=C(c2cc(OC)ccc2OC)CS3)c1`, 28.5%.
Consider `c1ccc(-c2ccc(-c3ccccn3)nn2)nc1`, for which the cytotoxicity is 0.9%.
On to `O=C(Nc1ccc(Cl)c(Cl)c1)N1CCSC1c1ccco1` (configuration not stated), for which the cytotoxicity was 62.5% (active).
For `COc1ccc(Nc2nc(-c3sc(N)nc3C)cs2)cc1` the value was 46.6%.
For `CC(C)Cc1nc(N2CCCCC2)c(C#N)c2c1CCC2` the value was 11.9%.
As for `CC(=O)Oc1cc2c(C(=O)NCCCN3CCOCC3)c(C)oc2c2ccccc12`, the figure is 5.1%.
For `CC(C(=O)Nc1sccc1C(N)=O)N1C(=O)C2CC=CCC2C1=O` (configuration not stated), the cytotoxicity was -1.9%.
As for `O=C(CCn1c(=O)oc2ccccc21)N1CCN(c2ccccc2F)CC1`, the figure is 1.4%; as for `CCN1CCN(c2ncc(C(=O)Nc3cc(Cl)ccc3OC)c3ccccc23)CC1`, 82.5% (active); as for `CC(C)NS(=O)(=O)c1ccc(CCC(=O)O)cc1`, -5.7%.
For `Cn1c(SCc2ccccc2)nnc1-c1ccncc1` the value was -1.5%.
As for `COc1ccc(C(=O)NCCn2cc(SCC(=O)Nc3cc(C)on3)c3ccccc32)cc1OC`, the figure is -41%.
On to `COc1ccc(CCN(Cc2nc3ccccc3c(=O)[nH]2)C(=O)c2ccco2)cc1OC`, for which the cytotoxicity is -3%.
With `O=C(C1CCN(S(=O)(=O)c2cccc3cccnc23)CC1)N1CCCC1`, the cytotoxicity is -7.2%.
Consider `CN(Cc1ccccc1)C(=O)CCS(=O)(=O)c1ccc2c(c1)n(C)c(=O)c(=O)n2C`, for which the cytotoxicity was -7%.
As for `CC(C)(C)c1ccc(-c2nc(C#N)c(NCc3ccncc3)o2)cc1`, the figure is 54.6% (active).
As for `Cc1ccc(OCCn2c(C)c(/C=N/n3cnnc3)c3ccccc32)cc1`, the figure is 41%; as for `Cc1ccc(C(=O)CSc2nnc(-c3ccco3)n2Cc2ccccc2)cc1`, -16.2%.
For `COc1ccc(N(C)C(=O)Nc2ccc3c(c2)nnn3C)cc1` the value was -17.6%.
In the case of `Cc1c(C)n(CC(O)CN2CCOCC2)c2ccccc12` (configuration not stated), the cytotoxicity is -0.4%.
As for `COc1ccc(N2CCN(C(=O)CCN3C(=O)c4ccccc4S3(=O)=O)CC2)cc1`, the figure is -0.5%; as for `O=C(CCSc1ccccc1)Nc1ccc(S(=O)(=O)N2CCOCC2)cc1`, 1.8%.
As for `CCN(CC)C(=O)CSC1=C(C#N)C(c2ccco2)C(C(=O)OCCOC)=C(C)N1` (configuration not stated), the figure is -11%.
With `CSCC[C@@H](Nc1nc(-c2ccccc2)nc2c1oc1ccccc12)C(=O)O`, the cytotoxicity was 7.2%.
With `CC(=O)Nc1cccc(NC(=O)c2ccco2)c1`, the cytotoxicity is -14.2%.
As for `CC1=Nn2c(nnc2-c2n[nH]c3c2CCC3)SC1`, the figure is -3.7%; as for `Cc1ccc(S(=O)(=O)c2c(C)nn(C(C)(C)C)c2OC(=O)c2cccs2)cc1`, -6.5%.
With `O=C(NCCCO)c1nc2ccccc2s1`, the cytotoxicity is 5.3%.
For `O=c1c2ccccc2c(C=NCCO)c(O)n1-c1ccccc1` the value was 1.2%.
As for `CC(Sc1nnc(Cn2c(=O)sc3ccccc32)n1C)c1ccccc1` (configuration not stated), the figure is -13.8%; as for `COc1ccc2c3c(cccc13)OCC2=O`, 8.3%.
As for `O=S(=O)(c1ccc2ccccc2c1)N1CCCCC1`, the figure is -5.5%; as for `CCc1ccc2c(COC(=O)c3n[nH]c4ccccc34)cc(=O)oc2c1`, 8%.
Turning to `O=C(c1ccc(COc2ccccc2Cl)o1)N1CCN(Cc2ccc3c(c2)OCO3)CC1`, the cytotoxicity was 87.5% (active).
As to `COc1cccc(C2=CC(c3cccc(OC)c3OC)n3nnnc3N2)c1` (configuration not stated), the cytotoxicity is 71.4% (active).
As for `CCOC(=O)N1CCN(C(=O)c2ccc3c(c2)sc2nc(-c4ccccc4)cn23)CC1`, the figure is 2.8%.
As for `CCOc1ccccc1C(=O)N1CCN(c2cccc(Cl)c2)CC1`, the figure is 62.2% (active).
As for `Cc1ccc2c(c1)N(C(=O)CSc1nncn1C)C(C)(C)c1ssc(=S)c1-2`, the figure is 14.3%; as for `CCCC(=O)Nc1cccc2c1CCCC2`, 2.9%; as for `CCC(=NCCc1ccccc1)C1=C(O)CCC1=O`, 9.7%.
Turning to `c1ccc2c(c1)nc(N1CCOCC1)c1c3ccccc3[nH]c21`, the cytotoxicity is -21.6%.
As for `C=CCOc1ccc(/C(O)=C2/C(=O)C(=O)N(CCN3CCOCC3)C2c2ccc(C)cc2)cc1` (configuration not stated), the figure is -1.1%; as for `CCCCS(=O)(=O)/C=C\C1C2C=CC(C2)C1S(=O)(=O)CCCC` (configuration not stated), -10.1%; as for `Cc1ccc(C(C(=O)NC2CCCCC2)N(Cc2cccnc2)C(=O)C2COc3ccccc3O2)o1` (configuration not stated), -11.7%.
As for `O=C1OCCN1CCN(CN1C(=O)CCC1=O)CN1C(=O)CCC1=O`, the figure is 5.9%; as for `COc1ccccc1-c1nnc2sc(-c3cc4ccccc4o3)nn12`, 56.2% (active); as for `COc1ccc(-c2nc3cc(NC(=O)c4ccc5c(c4)OCO5)ccc3o2)cc1`, 1.2%.
As for `CCCCCn1c(N)c(C#N)c2nc3ccccc3nc21`, the figure is 3.3%; as for `Cn1c(Cn2nnc3ccccc32)nnc1SCC(=O)N1c2ccccc2Sc2ccccc21`, -9.1%.
As for `Oc1ccc(CNc2ccc(F)cc2)c2cccnc12`, the cytotoxicity was 45.3%.
`N#CC1=C(N)Oc2cc(O)ccc2C1c1ccncc1` (configuration not stated): the cytotoxicity is 3%.
For `Cc1nnc(C)n1/N=C/c1cc(Br)cc(Br)c1O` the value was 79.9% (active).
For `Cc1cccc(N2CCN(C(=O)c3ccc(N4CCCC4=O)cc3)CC2C)c1` (configuration not stated) the value was -1.7%; for `CCN1CCN(CC(=O)Nc2ccccc2)C(=O)C1=O`, -4.7%; for `O=C(COc1ccc(S(=O)(=O)NC2CCCCC2)cc1Cl)NCC1CCCO1` (configuration not stated), -2.7%.
As for `CCc1nnc(NC(=O)c2ccc(S(=O)(=O)N(CCOC)CCOC)cc2)o1`, the cytotoxicity is -20.2%.
For `COc1ccc(S(=O)(=O)N(C)CC(=O)N2CCCCCC2)cc1OC` the value was -2.9%; for `Cc1cccc(CS(=O)(=O)Cc2ccc(C(=O)NCc3cccnc3)o2)c1`, -7.1%.
As for `CCOC(=O)CSc1nnc([C@@H](NC(=O)OC(C)(C)C)C(C)C)o1`, the figure is 8.2%; as for `O=C(CCN1CCc2ccccc2C1)Nc1ccc2c(c1)OCO2`, 2.3%; as for `CCCCN(CC)S(=O)(=O)c1ccc(C(=O)Nc2nnc(-c3ccccc3Cl)o2)cc1`, 59.8% (active).
As for `COc1cc(CC(=O)Oc2ccc3c(c2)OCO3)cc(OC)c1OC`, the figure is 28.4%; as for `COc1ccc(OC)c(NC(=O)c2cc(-c3ccc(C)cc3O)n[nH]2)c1`, -13.3%; as for `O=S(=O)(Nc1cccc2cccnc12)c1ccc(S(=O)(=O)N2CCCC2)cc1`, 57.1% (active).
As to `COc1ccc(N2CCN(C(=O)c3ccc(CS(=O)(=O)c4ccc(OC)cc4)o3)CC2)cc1`, the cytotoxicity was -11.6%.
As for `N=c1c(S(=O)(=O)c2ccccc2)cc2c(=O)n3ccccc3nc2n1Cc1ccco1`, the figure is -0.3%; as for `Cc1c(C(=O)OCCOC(C)C)[nH]c2c1C(=O)CC(C)(C)C2`, -12%; as for `COc1ccc(OC)c(C2C(C#N)=C(N)Oc3cc(N)ccc32)c1` (configuration not stated), -0.7%.
As for `COc1ccc(OC)c(Nc2nc(-c3cccs3)cs2)c1`, the figure is 44%.
As for `CCOc1ccc(N2C(=O)CC(SC(=NC)Nc3cccc(F)c3)C2=O)cc1` (configuration not stated), the figure is -18.7%.
With `C/C=C/COc1nc2c(c(=O)n(C)c(=O)n2C)n1C`, the cytotoxicity was -4%.
As for `COc1ccc(/C(O)=C2/C(=O)C(=O)N(Cc3cccnc3)C2c2ccccn2)cc1` (configuration not stated), the figure is -4.2%; as for `CC(O)C(=O)NCCOCCOCCNC(=O)C(C)O` (configuration not stated), -5.5%.
For the compound `Cc1c(C(=O)OCC(C)C)[nH]c2c1C(=O)CC(c1ccco1)C2` (configuration not stated), the cytotoxicity is 63.7% (active).
As for `Cn1c(=O)c2c(nc(SCCN3CCOCC3)n2Cc2ccc(F)cc2)n(C)c1=O`, the figure is 3.9%; as for `CCOC(=O)C1CCN(Cc2ccc(OC)c(C)c2OC)CC1`, 2.2%.
